KCNQ2 block: rat KCNQ2 potassium channel inhibitors, primary screen, cell-based, CHO-K1, FluxOR thallium flux, B-score. actives 1.1% (n = 310,000). AID 2156, 2009. 20 min; hits give low values. B-score at 10 µM;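 active means fluorescence ratio B-score at most minus 3 library SDs, with starting brightness B-score within 2 library SDs, cut at about -5.5 in these data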
KCNQ2 enhance: potentiators of rat KCNQ2 potassium channel | Potassium voltage-gated channel subfamily KQT member 2 (Rattus norvegicus), O88943 | CHO-K1 KCNQ2, FluxOR thallium flux fluorescence; hits give high values | B-score at 10 µM | actives 0.54% (n = 310,000) | AID 2239, 2010;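 active means fluorescence ratio B-score at least 3 SD of library B-scores, with initial fluorescence B-score within 3 of them, cut at about 5.3 in these data; same plate scores as AID 2156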;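 further: B-score of peak minus minimum over baseline fluorescence ratio after K+ and Tl+ stimulus; positive B-score means potentiation of KCNQ2 with more thallium influx and brighter signal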
Kir21 conf inh: mouse Kir2.1 channel blockers, retest, confirmation, cell-based, FluxOR thallium flux, duplicate | Kir2.1-expressing cells, FluxOR thallium flux fluorescence; hits give low values | Tl flux remaining, % of negative control (hits give low values), % at 10 µM | shares compounds with KCNQ2 enhance | AID 2032, 2009 | actives 41% (n = 2,300);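 active means Primary-screen hit whose thallium flux fell at least 3 control SD below untreated wells in both duplicates, with normal baseline fluorescence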;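 further: 0% = blank wells without stimulus and 100% = stimulated no-compound controls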
Target sequence (P35561 whole entry, looked up): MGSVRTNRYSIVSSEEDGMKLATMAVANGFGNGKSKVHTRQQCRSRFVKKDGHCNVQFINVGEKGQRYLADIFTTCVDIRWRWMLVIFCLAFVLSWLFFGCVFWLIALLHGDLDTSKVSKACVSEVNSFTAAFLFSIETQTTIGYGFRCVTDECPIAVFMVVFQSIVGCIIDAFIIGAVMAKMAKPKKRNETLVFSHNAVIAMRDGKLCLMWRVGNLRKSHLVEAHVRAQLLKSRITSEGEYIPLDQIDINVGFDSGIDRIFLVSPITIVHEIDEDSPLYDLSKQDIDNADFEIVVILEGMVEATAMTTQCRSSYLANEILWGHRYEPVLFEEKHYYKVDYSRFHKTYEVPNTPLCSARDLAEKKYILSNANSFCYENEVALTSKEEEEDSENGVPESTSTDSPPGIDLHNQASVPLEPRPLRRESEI
HEK293 ctr: counter-screen for Kir2.1 inhibitors: effect in parental HEK293 cells; shares compounds with KCNQ2 enhance; FluxOR thallium flux fluorescence; 0% = unstimulated blank wells; FluxOR signal as % of negative control (100 = no effect), % at 10 µM; actives 19% (n = 2,300); AID 2105;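 active means dye signal at least 3 control SD above or below untreated wells in both duplicates, raw fluorescence within 3, either direction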;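 further: percent is based on the flux ratio of peak minus minimum fluorescence over baseline F0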
CHO-K1 ctr: nonspecific thallium flux increase in parental CHO-K1, confirmation, counter-screen for KCNQ2 potentiator project, cell-based, FluxOR thallium flux, duplicate; actives 43% (n = 1,200); parental CHO-K1 cells, FluxOR thallium flux fluorescence; zero = vehicle mean+3SD, 100% = vehicle-minus-blank window; shares compounds with KCNQ2 enhance; activity increase over 3SD of controls, % at 10 µM;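 active means signal rise of at least 3 SD above the untreated control mean, in both duplicate wells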;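 further: counter screen of KCNQ2 potentiator hits so any rise reflects channel-independent effects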
KCNQ1 sel pot: human KCNQ1 channel potentiation off-target, confirmation, selectivity assay for KCNQ2 potentiator project, cell-based, CHO, FluxOR thallium flux. shares compounds with KCNQ2 enhance. CHO KCNQ1 stable, FluxOR thallium flux fluorescence; beyond 3SD, as % of vehicle-control signal. activation over 3SD threshold, % at 10 µM. actives 28% (n = 1,200);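 active means fluorescence ratio rise of at least 3 SD of vehicle wells above their mean, in both replicate wells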;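 further: 0% = vehicle mean plus 3 SD and 100% = vehicle minus unstimulated blank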
KCNQ2 pot conf: rat KCNQ2 channel potentiators, confirmation, cell-based, CHO, FluxOR thallium flux, duplicate | CHO-KCNQ2 cells, FluxOR thallium flux fluorescence | actives 68% (n = 1,200) | potentiation, less the hit threshold, % at 10 µM | shares compounds with KCNQ2 enhance | AID 2287, 2010;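 active means fluorescence ratio rising 3 SD or more over the vehicle control mean in both replicates, plus primary screen hit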;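 further: peak minus minimum thallium fluorescence divided by baseline after K/Tl stimulus; 0% = vehicle mean plus 3 SD and 100% = vehicle minus unstimulated blank difference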
Kir2-1 sel: mouse Kir2.1 channel activation off-target, confirmation, selectivity assay for KCNQ2 potentiator project, cell-based, HEK293, FluxOR thallium flux | shares compounds with KCNQ2 enhance | HEK293 Kir2.1, FluxOR thallium flux fluorescence | activity over 3SD threshold, % at 10 µM | actives 2% (n = 1,200) | AID 2345, 2010;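 active means fluorescence ratio rise of at least 3 SD above the vehicle-control mean, seen in both replicates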;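 further: 0% = vehicle mean plus 3 SD and 100% = vehicle minus no-stimulus blank window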
KCNQ2 W236L pot: potentiators of retigabine-insensitive KCNQ2 W236L, mechanism study for KCNQ2 potentiator project, cell-based, rat KCNQ2 W236L, CHO, automated patch clamp. actives 10% (n = 940). current increase over 3SD of negative controls (%), hits give high values, % at 25 µM. automated patch clamp current. shares compounds with KCNQ2 enhance. AID 2558, 2010;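 active means current increase at least 3 SD of the untreated controls above them in both duplicate recordings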
* = called active by the depositor; i = inactive; nt = no result given. Rows were chosen to be rich in hits. Some 1.6% of all compounds tested hit in one or more screens of this group.

SMILES | KCNQ2 block | KCNQ2 enhance | Kir21 conf inh | HEK293 ctr | others
CC(C)C(=O)NC(=S)Nc1ccc(S(=O)(=O)N2CCN(C)CC2)cc1 | i | 0.04 | nt | nt
O=C(Cc1c(F)cccc1Cl)N(Cc1ccccc1)c1ccccn1 | i | 0.31 | nt | nt
CC(NC(=O)COc1cccnc1[N+](=O)[O-])c1ccc(Cl)cc1 (stereo not given) | i | nt | nt | nt
CC(=O)c1cccc(NC(=O)Cn2cnc(S(=O)(=O)N3CCOCC3)c2)c1 | i | nt | nt | nt
CCn1ncc(Cl)c1C(=O)NC(=S)Nc1ccccc1Br | i | 7.1* | i | 232%* | CHO-K1 ctr=12*;KCNQ1 sel pot=55*;KCNQ2 pot conf=53*;Kir2-1 sel=-14;KCNQ2 W236L pot=i
Cc1ccc2nc(N3CCN(CCO)CC3)nc(-c3ccccc3)c2c1 | i | nt | 48%* | i
Cc1nc2ccc(Br)cc2c(-c2ccccc2)c1C(=O)O | i | nt | nt | nt
O=C(CSc1nc(O)cc(=O)n1-c1ccccc1)Nc1ccc2c3c(cccc13)CC2 | i | 3.3 | nt | nt
N#Cc1nc(Cc2cccc3ccccc23)oc1NCCCN1CCOCC1 | i | nt | 52%* | i
CC(C)CC(=O)NC(=S)Nc1nc(-c2cccc3ccccc23)cs1 | i | 8.4* | i | i | CHO-K1 ctr=3.5*;KCNQ1 sel pot=9.8*;KCNQ2 pot conf=-11;Kir2-1 sel=-20
COCCN1C(=S)N[C@@H](c2cccc(F)c2)C(C(=O)OC)=C1C | i | nt | 41%* | i
CCn1c(SCCOc2ccc(Cl)cc2)nnc1-c1cccs1 | i | nt | 69%* | i
N#CCc1nc(-c2cc3ccccc3oc2=O)cs1 | i | 0.89 | nt | nt
CNC(=O)CSc1nnc(-c2ccncc2)n1Cc1ccccc1 | i | nt | nt | nt
COc1ccc(-c2csc(N=C(N)N)n2)cc1 | i | 1.3 | nt | nt
COc1cccc(-c2nnc(Nc3nc4c(F)cccc4s3)o2)c1 | i | 9.7* | i | 234%* | CHO-K1 ctr=-7;KCNQ1 sel pot=37*;KCNQ2 pot conf=29*;Kir2-1 sel=-22;KCNQ2 W236L pot=i
COc1ccccc1C(=O)COC(=O)CNS(=O)(=O)c1ccc(C)c(C)c1 | i | nt | nt | nt
N=c1n(CCN2CCCCC2)c2ccccc2n1CC(O)c1ccc(Cl)c(Cl)c1 (stereo not given) | i | nt | 36%* | 64%*
C/C(N)=C(/C#N)C(=O)COC(=O)CC1CCCC1 | i | nt | nt | nt
Cn1c(N)c(N2CCCCC2)c(=O)n(CC(=O)Nc2ccc(Cl)c(Cl)c2)c1=O | i | 17* | i | i | CHO-K1 ctr=-7;KCNQ1 sel pot=-15;KCNQ2 pot conf=47*;Kir2-1 sel=-35;KCNQ2 W236L pot=i
NS(=O)(=O)c1ccc(NC(=O)COC(=O)/C(=C/c2cccs2)c2cccs2)cc1 | i | nt | nt | nt
COC(=O)c1ccc(C(=O)OC)c(NC(=O)CCc2ccc(C)o2)c1 | i | 0.33 | nt | nt
CC1(C)CC(=O)C(=Cc2cn(CCC#N)nc2-c2ccc(Cl)cc2)C(=O)C1 | i | 3.8 | nt | nt
O=C(O)Cn1ccc2cc(S(=O)(=O)N3CCCCCC3)ccc21 | i | 2 | nt | nt
CC1N(C(=O)N2CCOCC2)CCN1S(=O)(=O)c1cccc(C(F)(F)F)c1 (stereo not given) | i | 1.5 | nt | nt
SMILES | KCNQ2 block | KCNQ2 enhance | Kir21 conf inh | HEK293 ctr | others
CSc1nc2ccc3nc(NC(=O)c4ccc(C)cc4)sc3c2s1 | i | 0.66 | nt | nt
O=[N+]([O-])c1cc(C(F)(F)F)ccc1Sc1nccn1Cc1ccccc1 | i | nt | 58%* | i
N#CC1=C(N)N(c2ccccc2)C(c2cccc([N+](=O)[O-])c2)C1(C#N)C#N (stereo not given) | i | nt | 59%* | 72%*
CCOC(=O)C1=C(Cn2cnc3ccccc32)NC(=O)NC1c1cc(C)ccc1C (stereo not given) | i | 6.6* | i | 52%* | CHO-K1 ctr=-10;KCNQ1 sel pot=-15;KCNQ2 pot conf=-8;Kir2-1 sel=-39;KCNQ2 W236L pot=i
CN(C)C(=O)c1ccc(NC(=O)c2sccc2-c2ccccc2)cc1 | i | 0.67 | nt | nt
Cc1ccc(N(CC(=O)NCCc2ccc(F)cc2)S(=O)(=O)c2ccc(Cl)c([N+](=O)[O-])c2)c(C)c1 | i | nt | nt | nt
Cc1cc(C(=O)Nc2ncn[nH]2)ccc1[N+](=O)[O-] | i | nt | nt | nt
COc1ccccc1-n1c(SCc2cc(=O)oc3cc(O)ccc23)nc2ccccc2c1=O | i | nt | nt | nt
O=C(Cn1cnc2cc([N+](=O)[O-])ccc2c1=O)Nc1ccccc1-c1ccccc1 | i | 0.03 | nt | nt
O=C(CSc1nnc(-c2ccccn2)n1Cc1ccco1)c1ccc(Cl)cc1 | i | nt | nt | nt
CCc1ccc(S(=O)(=O)NCc2csc(-c3ccccc3)n2)s1 | i | nt | 49%* | i
Cc1ccc(O)c(NC(=S)NC(=O)Cc2ccc(Cl)cc2)c1 | i | 7* | i | i | CHO-K1 ctr=0.0*;KCNQ1 sel pot=-14;KCNQ2 pot conf=-22;Kir2-1 sel=-44
O=C(Nc1nnc(-c2ccc3c(c2)CCCC3)o1)c1ccccc1Cl | i | 9.4* | i | i | CHO-K1 ctr=-22;KCNQ1 sel pot=-15;KCNQ2 pot conf=12*;Kir2-1 sel=-21;KCNQ2 W236L pot=i
CCN1C(=O)[C@@H]2[C@H](C1=O)[C@@H]1C(=O)Nc3ccccc3C(=O)N1[C@@H]2c1ccc(Br)cc1 | i | 0.17 | nt | nt
Cc1cc(OCc2cc(C(=O)N(C)Cc3ccccn3)no2)cc(C)c1Cl | i | nt | nt | nt
CC(=O)Nc1ccc(NC(=O)CN(C)S(=O)(=O)c2ccc3c(c2)CCC(=O)N3)cc1 | i | 0.86 | nt | nt
N#C/C(=C/c1cn[nH]c1-c1ccc(Br)cc1)C(=O)O | i | nt | nt | nt
CCC(Oc1ccc(F)cc1)C(=O)N1CCCCCCC1 (stereo not given) | i | nt | nt | nt
CC(=O)Oc1cccc(Nc2ncnc3ccccc23)c1 | i | nt | nt | nt
CC(Nc1ccc(Cl)cc1)c1cc(Cl)ccc1O (stereo not given) | i | 4.2 | 59%* | i
